# According to the supplement of paper PMC8975748:
# Counter-ions that a name gives are not always drawn.
# System: Saccharomyces cerevisiae BY4741 SeMeCo community
# Test: z-score of subpopulation abundance vs DMSO median, subpopulation auxotrophic for HLUM; higher = larger share of this subpopulation than in DMSO controls
# Details: 10 µM; 24 h; SM minimal medium; subpopulation (auxotrophy): HLUM
# Protocol: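 Fluorescent four-plasmid SeMeCo (self-establishing metabolically cooperating S. cerevisiae BY4741 community; plasmids pH-mRuby2, pL-mWasabi, pU-eCFP, pM-TagRFP657) was grown 24 h in minimal SM medium with each Selleck FDA-approved drug at 10 µM in 384-well plates. Cells were fixed and imaged by high-content confocal microscopy. For each auxotrophic subpopulation (and the prototroph), a z-score gives the deviation from the DMSO vehicle-control population median.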
row,Compound,z-score of subpopulation abundance
1,COC(=O)C1=C(C)NC(C)=C(C(=O)OC(C)(C)CN(C)CCC(c2ccccc2)c2ccccc2)C1c1cccc([N+](=O)[O-])c1 (stereo not given) [Lercanidipine],1.54
2,Clc1ccccc1C(c1ccccc1)(c1ccccc1)n1ccnc1 [Clotrimazole],9.79
3,Cc1cc(C)nc(NS(=O)(=O)c2ccc(N)cc2)n1 [Sulfamethazine],0.42
4,NC[C@H]1O[C@H](O[C@H]2[C@H](O)[C@@H](O[C@H]3O[C@H](CO)[C@@H](O)[C@H](N)[C@H]3O)[C@H](N)C[C@@H]2N)[C@H](N)C[C@@H]1O [Tobramycin],-1.08
5,CC1=C(CC(=O)O)c2cc(F)ccc2/C1=C\c1ccc([S+](C)[O-])cc1 (stereo not given) [Sulindac],-0.02
6,NCc1ccccc1CC(=O)N[C@@H]1C(=O)N2C(C(=O)O)=C(CSc3nnnn3CC(=O)O)CS[C@H]12 [Ceforanide],1.14
7,CCN(CC)CCNC(=O)c1cc(Cl)c(N)cc1OC [Metoclopramide],1.06
8,CC#C[C@]1(O)CC[C@H]2[C@@H]3CCC4=CC(=O)CCC4=C3[C@@H](c3ccc(N(C)C)cc3)C[C@@]21C [Mifepristone],-0.67
9,O=S1(=O)CCN(CN2CCS(=O)(=O)NC2)CN1 [Taurolidine],-0.55
10,CCC(C)(C)c1ccc(CC(C)CN2C[C@@H](C)O[C@@H](C)C2)cc1 (stereo not given in full) [Amorolfine HCl],5.77
11,Cc1ccc(C(=O)C(C)CN2CCCCC2)cc1 (stereo not given) [Tolperisone HCl],-0.57
12,O=c1c(-c2ccc(O)cc2)coc2c([C@@H]3O[C@H](CO)[C@@H](O)[C@H](O)[C@H]3O)c(O)ccc12 [Puerarin],-0.33
13,CCCCCCCCc1ccc(CCC(N)(CO)CO)cc1 [Fingolimod],-1.27
14,CN(C)CCc1c[nH]c2ccc(CS(=O)(=O)N3CCCC3)cc12 [Almotriptan Malate],-0.37
15,Nc1ccc(C(=O)O)c(O)c1 [4-Aminosalicylic acid],-0.18
16,NC(=O)c1cn(Cc2c(F)cccc2F)nn1 [Rufinamide],0.29
17,CN1CCCN=C1/C=C/c1cccs1 [Pyrantel Pamoate],-0.17
18,CO/N=C(\C(=O)N[C@@H]1C(=O)N2C(C(=O)O)=C(COC(N)=O)CS[C@H]12)c1ccco1 [Cefuroxime sodium],-0.98
19,CO[C@H]1C[C@@H]2CC[C@@H](C)[C@@](O)(O2)C(=O)C(=O)N2CCCC[C@H]2C(=O)O[C@H]([C@H](C)C[C@@H]2CC[C@@H](OCCO)[C@H](OC)C2)CC(=O)[C@H](C)/C=C(\C)[C@@H](O)[C@@H](OC)C(=O)[C@H](C)C[C@H](C)/C=C/C=C/C=C/1C [Everolimus (RAD001)],24
20,C[C@]1(Cn2ccnn2)[C@H](C(=O)O)N2C(=O)C[C@H]2S1(=O)=O [Tazobactam],0.69

row,Compound,z-score of subpopulation abundance
1,C#C[C@]1(O)CC[C@H]2[C@@H]3CCc4cc(OC)ccc4[C@H]3CC[C@@]21C [Mestranol],0.02
2,CCCCCCCCCC(=O)NC1C(Oc2c3cc4cc2Oc2ccc(cc2Cl)C(OC2OC(CO)C(O)C(O)C2NC(C)=O)C2NC(=O)C(NC(=O)C4NC(=O)C4NC(=O)C(Cc5ccc(c(Cl)c5)O3)NC(=O)C(N)c3ccc(O)c(c3)Oc3cc(O)cc4c3)c3ccc(O)c(c3)-c3c(OC4OC(CO)C(O)C(O)C4O)cc(O)cc3C(C(=O)O)NC2=O)OC(CO)C(O)C1O (stereo not given) [Teicoplanin],-0.79
3,C[C@]12CC[C@@H]3c4ccc(OS(=O)(=O)O)cc4CC[C@H]3[C@@H]1CCC2=O [Estropipate],-0.39
4,NC(=O)N1c2ccccc2CC(=O)c2ccccc21 [Oxcarbazepine],0.1
5,CCC[C@@H]1C[C@@H](C(=O)N[C@@H]([C@H]2O[C@H](SC)[C@H](O)[C@@H](O)[C@H]2O)[C@@H](C)O)N(C)C1 [Lincomycin HCl],-0.36
6,CC1(C)S[C@@H]2[C@H](NC(=O)Cc3ccccc3)C(=O)N2[C@H]1C(=O)O.CCN(CC)CCOC(=O)c1ccc(N)cc1 [Penicillin G Procaine],1.65
7,CN[C@H](CC(C)C)C(=O)N[C@H]1C(=O)N[C@@H](CC(N)=O)C(=O)N[C@H]2C(=O)N[C@H]3C(=O)N[C@H](C(=O)N[C@H](C(=O)O)c4cc(O)cc(O)c4-c4cc3ccc4O)[C@H](O)c3ccc(c(Cl)c3)Oc3cc2cc(c3O[C@@H]2O[C@H](CO)[C@@H](O)[C@H](O)[C@H]2O[C@H]2C[C@](C)(N)[C@H](O)[C@H](C)O2)Oc2ccc(cc2Cl)[C@H]1O [Vancomycin HCl],-0.53
8,CC(C)[C@H]1CC[C@H](C(=O)N[C@H](Cc2ccccc2)C(=O)O)CC1 [Nateglinide],0.69
9,CCOc1ccc(NC(C)=O)cc1 [Phenacetin],0.17
10,Clc1ccc(COC(Cn2ccnc2)c2ccc(Cl)cc2Cl)c(Cl)c1 (stereo not given) [Miconazole Nitrate],9.42
11,COCCOC(=O)C1=C(C)NC(C)=C(C(=O)OC(C)C)C1c1cccc([N+](=O)[O-])c1 (stereo not given) [Nimodipine],-0.14
12,OC(CCN1CCCCC1)(c1ccccc1)C1CCCCC1 (stereo not given) [Trihexyphenidyl hydrochloride],-0.13
13,CC(C)(O/N=C(\C(=O)N[C@@H]1C(=O)N2C(C(=O)[O-])=C(C[n+]3ccccc3)CS[C@H]12)c1csc(N)n1)C(=O)O [Ceftazidime],-0.76
14,O=C(C1CCCCC1)N1CC(=O)N2CCc3ccccc3C2C1 (stereo not given) [Praziquantel],0.11
15,NS(=O)(=O)Cc1noc2ccccc12 [Zonisamide],1.75
16,COCC1=C(C(=O)OC(C)OC(=O)OC(C)C)N2C(=O)[C@@H](NC(=O)/C(=N\OC)c3csc(N)n3)[C@H]2SC1 (stereo not given in full) [Cefpodoxime proxetil],0.35
17,CC(=O)[C@H]1CC[C@H]2[C@@H]3CC=C4C[C@@H](O)CC[C@]4(C)[C@H]3CC[C@]12C [Pregnenolone],0.21
18,CO/N=C1\C[C@]2(C[C@@H]3C[C@@H](C/C=C(\C)C[C@@H](C)/C=C/C=C4\CO[C@@H]5[C@H](O)C(C)=C[C@@H](C(=O)O3)[C@]45O)O2)O[C@H](/C(C)=C/C(C)C)[C@H]1C [Moxidectin],-0.1
19,CC1CCc2cc(F)cc3c(=O)c(C(=O)O)cn1c23 (stereo not given) [Flumequine],0.55
20,O=C(O)c1cn(-c2ccc(F)cc2)c2cc(N3CCNCC3)c(F)cc2c1=O [Sarafloxacin HCl],-0.29
